Experimental data reported in PubChem BioAssay AID1159580 (chemical genetic matrix, 2015).
The whole screen tested about 5,500 compounds, of which about 2,000 (36%) were called active. Not shown: some 18% with an inconclusive outcome. Rule as the data show it: active = normalized growth mostly below about 0.91 (no sharp cut-off); inconclusive = no clear call, values can overlap the other calls; inactive = mostly above about 0.92. The list shows a part of the results.

Assay: chemical genetic growth profiling, strain panel (AID 1159580);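 also: tested at 20 µM; growth read once vehicle control cultures reached saturation at 30 °C; 1 = growth at the plate median or of vehicle wells; lower values mean less growth of the strain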
Details: S. cerevisiae deletion strains, growth OD

Measured: normalized growth

O=C(O)CC[C@@H](C(=O)O)N1C(=O)c2ccccc2C1=O
inactive: locus YAL040C, strain CLN3, hits give low values 0.987 | locus YCL061C, strain MRC1 (second series), hits give low values 1.01 | locus YDR150W, strain NUM1, hits give low values 1 | locus YDR363W, strain ESC2, hits give low values 0.987 | locus YER002W, strain NOP16, hits give low values 0.975 | locus YGR229C, strain SMI1, hits give low values 1 | locus YNL175C, strain NOP13, hits give low values 0.973 | locus YNL197C, strain WHI3, hits give low values 0.976 | locus YNL224C, strain SQS1, hits give low values 0.991 | locus YOR083W, strain WHI5 (second series), hits give low values 1.06
